Assay outcomes: PubChem BioAssay, several laboratories
Most compounds without a hit are left out; they make up all but 1.8% or so of the library.
Ba/F3 V617F tox: loss of viability in JAK2V617F-driven Ba/F3 cells | inhibition, % at 5.6 µM | 220,000 compounds, 1.1% hits | AID 1446 | Ba/F3 EpoR-JAK2V617F viability, ATP luminescence;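 active means inhibition above the campaign mean plus 3 SD over all tested compounds, cut at about 24% in these data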;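 further: cytokine-independent growth of Ba/F3 cells driven by EpoR plus mutant JAK2; 0% = DMSO-treated cells and 100% = JAK inhibitor I control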
BaF3 parental: parental Ba/F3 viability inhibition as JAK2V617F counter-screen | CellTiter-Glo ATP luminescence | inhibition, % at 5.6 µM | 220,000 compounds, 1.1% hits | AID 1486;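 active means inhibition above a per-campaign cutoff, the mean inhibition of all tested compounds plus 3 SD, cut at about 27% in these data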;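 further: 0% = DMSO wells and 100% = JAK Inhibitor I control wells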
APP 5UTR inh: APP translation inhibition. SH-SY5Y APP 5'UTR-luciferase reporter, luminescence. 190,000 compounds, 0.82% hits. inhibition, % at 2 µM. AID 1285;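 active means inhibition above a set limit, derived from the sample mean plus 3 SD, cut at about 45% in these data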
KLF5 inhibitor: suppresses KLF5 promoter-driven expression; DLD-1 KLF5 promoter-luciferase reporter, luminescence; inhibition, % at 5 µM; 290,000 compounds, 0.23% hits;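 active means inhibition above a per-plate limit of that plate's mean compound inhibition plus 3 SD, cut at about 60% in these data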;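 further: 0% = DMSO wells and 100% = LY294002 at 200 µM; higher means less KLF5 promoter-driven luciferase light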
IEC-6 tox: IEC-6 cytotoxicity, counter-screen for KLF5 inhibitors. inhibition, % at 5 µM. luminescence viability. 290,000 compounds, 0.78% hits. AID 1825; in the data active means inhibition above about 22%;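 further: 0% = plate median of test compound wells and 100% = cytotoxic reference compound wells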
* hit, by the source's call; / = no result shown.

SMILES	Ba/F3 V617F tox	BaF3 parental	APP 5UTR inh	KLF5 inhibitor	IEC-6 tox
N=c1ccn(Cc2ccc(F)cc2)cc1	70*	61*	/	-7	-4
N#Cc1ccccc1NC(=O)CSc1nnc(-c2ccncc2)o1	-2	0	12	-14	0
N#CC1=C(N)OC2=C(CCc3ccccc32)C1c1ccccc1Cl (stereo unspecified)	5	9	94*	13	-1
CCN(CC)c1ccc(/C=N/NC(=O)Cc2cccs2)c(O)c1	1	8	64*	-19	7
CC12C(=O)N(c3cccc(OC(=O)c4ccco4)c3)C(=O)C1C1c3ccccc3C2c2ccccc21 (stereo unspecified)	-3	4	52*	-16	-2
C=CCOc1cccc(C(=O)Nc2ncn[nH]2)c1	/	/	/	-23	0
CCN(CC)CCCNc1oc(/C=C/c2ccccc2)nc1C#N	-4	3	/	-29	3
O=C(Nc1ccc(N2CCN(C(=O)c3ccc(Cl)cc3)CC2)cc1)c1ccc([N+](=O)[O-])o1	3	6	96*	-28	-4
NNC(=O)c1cc2c(s1)CCCCCC2	-3	5	70*	-2	7
N#C/C(=C\c1ccc(Cl)cc1)c1nc2ncccc2[nH]1	-5	3	-16	-8	-7
COc1ccc(C2=NN(C(=O)CCC(=O)O)C(c3ccccc3OC)C2)cc1 (stereo unspecified)	/	/	/	-30	3
Cc1nc2nc3c(c(=O)n2[nH]1)CCC3	-1	7	17	-31	-7
O=C(Sc1cccc2cccnc12)c1ccc(F)cc1	43*	41*	71*	17	87*
CCC1CN(C(=O)N2CCC(C(=O)NCc3ccco3)CC2)c2cc(C)ccc2O1 (stereo unspecified)	/	/	/	-4	7
CN1C/C(=C/c2cccnc2)C(=O)/C(=C/c2cccnc2)C1	1	2	89*	1	-1
O=C1c2ccccc2C(=O)c2[nH]cnc21	-2	6	/	-30	5
CC(=O)N1CCN(c2ccccc2NC(=O)c2ccc(C#N)cc2F)CC1	1	90*	3	-2	2
Cc1cccc(NC(=O)/C=C/c2ccc([N+](=O)[O-])s2)c1	3	-1	88*	-10	8
COc1ccc(C(=O)c2ccc(Cl)cc2)cc1	1	6	-2	2	8
CC1(C)Cc2c(c(N3CCOCC3)nc3sc(C(=O)Nc4ccccc4)c(N)c23)CO1	/	/	/	-156	-5
CC(C)N=c1scc(-c2ccco2)n1/N=C/c1ccc(O)c(O)c1	96*	73*	-2	-39	9
CCc1nnc(NC(=O)c2cccc(C(=O)Nc3nnc(CC)s3)n2)s1	3	12	85*	54	93*
COc1cc2c3nnc(-c4ccc(F)cc4)c-3cn(Cc3ccccc3F)c2cc1OC	1	4	53*	-15	-2
CCOC(=O)CSc1nnc(NC(=O)c2ccc3c(c2)OCO3)s1	/	/	/	10	-1
CCNc1ccc(C(=O)NN=C2CCCC2)cc1[N+](=O)[O-]	1	6	65*	3	-5
SMILES	Ba/F3 V617F tox	BaF3 parental	APP 5UTR inh	KLF5 inhibitor	IEC-6 tox
CCn1nnnc1SCC(=O)c1cccc(OC)c1	0	45*	-5	-22	-2
C=CCNC(=O)c1onc(CSc2ccc(Cl)cc2)c1C(=O)O	49*	35*	-9	-42	2
CCC(=O)Nc1ccc(C2=Nn3c(nnc3C(C)C)SC2)cc1	/	/	/	-4	0
c1ccc(-c2noc(-c3ccc4c(c3)OCO4)n2)nc1	26*	28*	30	-35	8
O=C(/C=N/O)Nc1ccc2sc3ccccc3c2c1	-3	5	/	-31	9
Cc1cccc2cc3c(N)c(C(=O)N4CCOCC4)sc3nc12	59*	59*	85*	-11	2
Cc1cccc(OCC(O)Cn2c(=N)n(CCN3CCCCC3)c3ccccc32)c1 (stereo unspecified)	25*	55*	-2	-18	6
CC1=NN(c2ccccc2)C(=O)/C1=C\c1cc(C)n(-c2ccccc2)c1C	1	1	-50	-43	25*
CC1=C(C(=O)Nc2cc(C(=O)N3CCN(c4cccc(C)c4C)CC3)ccc2C)SCCO1	/	/	/	15	1
O=C(COc1ccc(Cl)cc1Cl)N/N=C/c1ccc[nH]1	/	/	/	-17	1
CC(C)(C)C(=O)n1nc(-c2ccccc2)oc1=O	-5	-2	-20	-29	-10
